Test results reported in ChEMBL document CHEMBL4888484, “Replenishing the malaria drug discovery pipeline: Screening and hit evaluation of the MMV Hit Generation Library 1 (HGL1) against asexual blood stage Plasmodium falciparum ,using a nano luciferase reporter read-out” (2022).
Among all 150,000 compounds or so, about 540 (0.36%) showed an effect of 50% or more. What follows is part of a selection rich in strong results, with near analogues and random picks from the rest.

These compounds were tested on Plasmodium falciparum (assay: Primary screen in NF54 nanoGlo assay, in single point, at 2uM, 72h; a lower Z score goes with more inhibition). Settings: timepoint 72 hour.
Assay type: functional, Erythrocyte

SMILES | % Inhibition [%] | Z score
CCC(C)(CC)[C@@](O)(C#CC[N+]1(Cc2ccccc2Cl)CCCCC1)c1ccccc1 | 39 | -4.45
Nc1n[nH]c(-c2ccc(Br)o2)n1 | 4 | -0.5
Cn1nccc1/C=C1\CC2C3CCc4cc(O)ccc4C3CCC2(C)C1O (centres undefined) | 54 | -6.08
CC(C)c1noc(CN2CC[C@H](NC(=O)c3ccccn3)[C@@H](O)C2)n1 | -2 | 0.42
COc1ccc(-c2c(C(F)(F)F)n[nH]c2-c2ccc(OCc3ccccc3F)cc2O)cc1 | 79 | -11.69
COc1cccc([C@H]2C[C@H](N(C)C(=O)CCCC(F)(F)F)C2)c1 | 5 | -0.72
Cc1cc(NCc2c(C)noc2C)nc(C2CC2)n1 | -7 | 1.22
COCCN(CCOC)C(=O)c1cnn(C)c1 | -6 | 0.88
Fc1ccccc1N1CCN(C2CCN(Cc3c[nH]c4ccccc34)CC2)CC1 | 67 | -0.71
COc1ccc(C(=O)N(C(=O)c2ccc(OC)cc2)c2c3c(nc4ccccc24)CCCC3)cc1 | 69 | -5.66
COc1ccc(NCC(=O)Nc2cc(C(F)(F)F)cc(NC(=O)CNc3ccc(OC)cc3)c2Cl)cc1 | -10 | 1.34
CC1(C)CCC(Nc2ccc(C(N)=O)nn2)CC1 | 77 | -11.08
C=CCN1C(=O)OC(C)(CCC=C(C)C)C1(C)O (centres undefined) | 76 | -1.64
Cc1cc(C)n2c(C(=O)NCCNS(=O)(=O)c3ccc(Cl)cc3)nnc2n1 | -9 | 1.16
CCc1ocnc1C(=O)NC1CCCCCC1C(=O)OC (centres undefined) | -7 | 0.61
CCN(CC)C[C@H](O)COc1ccc(Cl)cc1Cl | 9 | -1.14
CC(CN1CCC(N2CCOCC2)C1)c1cccc(Cl)c1 (centres undefined) | 5 | -0.64
COC[C@](C)(CCO)NC(=O)Nc1cc(F)cc(Br)c1 | -13 | 1.11
COc1ccc2c(/C=C/c3cc[n+](C)cc3)cn(Cc3ccccc3)c2c1 | 68 | -6.36
O=c1[nH]c2cc(Br)c(S(=O)(=O)Nc3cccnc3)cc2[nH]1 | 3 | -0.54
CCOCCCNCc1ccc(F)cc1 | -10 | 1.59
Cc1ccc(NCc2n[n+](CC(=O)c3ccccc3)c3n2CCCCC3)cc1 | -40 | 4.69
O=C(c1csnn1)N1CCc2[nH]nc(-c3ccccc3F)c2C1 | -7 | 1.02
Cn1nccc1[C@@H](O)CNC(=O)C1(c2cccnc2)CC2(CCC2)C1 | -8 | 1.59
Cc1ccccc1N1C(=O)CN(C(=O)C2COc3ccccc3O2)CC1C (centres undefined) | -1 | 0.18
COCCCN(Cc1ccco1)C[C@H](O)COC(C)(C)C | 2 | -0.27

SMILES | % Inhibition [%] | Z score
COc1ccc2cc(-c3nc(CCN(C)C(=O)c4cccc(Cl)c4)no3)[nH]c2c1 | -9 | 1.75
Cc1cccc2c(-c3cc(N)nc(N)n3)c[nH]c12 | 85 | -9.19
C[C@@H](NCc1ccc2c(c1)COC(C)(C)O2)c1cccc(O)c1 | -21 | 2.42
O=C(Cn1cnc2ccc(Cl)cc2c1=O)NCCCc1ccccc1 | 2 | -0.27
C[C@@H](c1cccnc1)N(C)CC(=O)Nc1nccs1 | 9 | -1.03
CC(=O)N1CCN(C(=O)NCc2cc(F)ccc2C)C[C@@H](O)C1 | -9 | 0.8
CCn1cnc2c(N3CCCOC3)ncnc21 | -5 | 0.67
Cc1ccc(S(=O)(=O)c2cn(CC(=O)Nc3ccc(C)c(C)c3)c3nc(C)ccc3c2=O)cc1 | -12 | 1.24
COc1ccc(NC(=O)[C@H](NC(=O)Cc2c[nH]c3ccccc23)c2ccc(C)cc2)cc1 | -9 | 1.46
N#C[C@@]1(c2ccccc2OCc2ccccc2)CCC(=O)N1Cc1ccccc1 | -10 | 1.37
O=c1[nH]c2cc(Cl)c(S(=O)(=O)Cl)cc2[nH]1 | 69 | -7.82
O=C1CCCCN1CCC(=O)N1CCc2onc(-c3cccc4ccccc34)c2C1 | -1 | 0.1
C[n+]1cnc(-c2ccccc2)cc1-c1ccccc1 | 1 | -0.07
Cn1c(=O)c2c(-c3ccc(Br)cc3)n(-c3cccc4cccnc34)cc2n(C)c1=O | -4 | 0.72
Cc1cc(C)cc(-c2cc3nc(C)cc(N4CCC(C(=O)Nc5ccc(C)c(Cl)c5)CC4)n3n2)c1 | 36 | 1.15
COc1ccc(-c2cn3c(n2)CCC3)cc1 | -5 | 0.43
C[C@@H]1CN(CCCCO)CCN1C(=O)OC(C)(C)C | -1 | 0.08
O=C1CNC(C(=O)N2CCC[C@H]2c2ccncc2)=NN1c1ccccc1 | 3 | -0.62
COc1ccc(S(=O)(=O)c2c(N)n(Cc3ccc(C)cc3)c3nc4ccccc4nc23)cc1 | -6 | 0.56
COc1ccc(C)c2sc(N(Cc3cccnc3)C(=O)c3ccn(C)n3)nc12 | -12 | 2
COc1cc(Cl)c(CNC(C)(C)CO)cc1OC | 4 | -0.67
Cc1c(C2=NO[C@H]3C(=O)N(c4ccc(Cl)cc4)C(=O)[C@@H]23)cnn1C | -7 | 1
Cc1nn(-c2ccc(Br)cc2)c(NC(=O)N(C)[C@@H](C)c2ccccc2F)c1C | 2 | -0.23
Cc1cccc(NC(=O)C2C(=O)N[C@]34CCCCC3C2c2ccccc2O4)c1 (some centres undefined) | 2 | -0.27
CCOc1ccc(S(=O)(=O)N[C@H]2CC[C@@H](CC(=O)O)C2)c(C)c1 | -1 | 0.16
COc1ccc2cc3n(c2c1)C[C@@](C)(C(=O)NC1CCCC1)N(Cc1ccc(F)cc1)C3=O | 73 | -1.23
